Test results: paper PMC3919609, “Deep sequencing of large library selections allows computational discovery of diverse sets of zinc fingers that bind common targets”

Experiments:
Assay in all cases: Zn; 100 nM beta-estradiol; yeast GFP reporter, 12 h induction, 3 biological replicates
[1] = biological target: RA three-finger array, finger 2 QSGNLTE (synthetic construct (mouse Zif268 …, UniProt P08046 333-418, E352N;T354R;R355A;R377Q;D379G;H380N;T383E;D407A;E408N;R409L;K410V)); conditions: tags: estrogen receptor LBD - VP16 fusion (left out); vector residues GT and GS kept at the ends; dsDNA, one strand shown
[2] = biological target: RA three-finger array, finger 2 RSGNLRS (synthetic construct (mouse Zif268 …, UniProt P08046 333-418, E352N;T354R;R355A;D379G;H380N;T382R;T383S;D407A;E408N;R409L;K410V)); conditions: tags: estrogen receptor LBD - VP16 fusion (left out); vector residues GT and GS kept at the ends; dsDNA, one strand shown
[3] = biological target: RA three-finger array, finger 2 QSGNLKS (synthetic construct (mouse Zif268 …, UniProt P08046 333-418, E352N;T354R;R355A;R377Q;D379G;H380N;T382K;T383S;D407A;E408N;R409L;K410V)); conditions: tags: estrogen receptor LBD - VP16 fusion (left out); vector residues GT and GS kept at the ends; dsDNA, one strand shown
[4] = biological target: Zif268 (Egr1) fingers 1-3 (Mus musculus, UniProt P08046 333-418); conditions: dsDNA, one strand shown
[5] = biological target: RA three-finger array, finger 2 DSSNLRS (synthetic construct (mouse Zif268 …, UniProt P08046 333-418, E352N;T354R;R355A;R377D;D379S;H380N;T382R;T383S;D407A;E408N;R409L;K410V)); conditions: tags: estrogen receptor LBD - VP16 fusion (left out); vector residues GT and GS kept at the ends; dsDNA, one strand shown
[6] = biological target: RA three-finger array, finger 2 ASSNLRA (synthetic construct (mouse Zif268 …, UniProt P08046 333-418, E352N;T354R;R355A;R377A;D379S;H380N;T382R;T383A;D407A;E408N;R409L;K410V)); conditions: tags: estrogen receptor LBD - VP16 fusion (left out); vector residues GT and GS kept at the ends; dsDNA, one strand shown
[7] = biological target: RA three-finger array, finger 2 HSSNLTH (synthetic construct (mouse Zif268 …, UniProt P08046 333-418, E352N;T354R;R355A;R377H;D379S;H380N;T383H;D407A;E408N;R409L;K410V)); conditions: tags: estrogen receptor LBD - VP16 fusion (left out); vector residues GT and GS kept at the ends; dsDNA, one strand shown
[8] = biological target: RA three-finger array, finger 2 TSYNLTR (synthetic construct (mouse Zif268 …, UniProt P08046 333-418, E352N;T354R;R355A;R377T;D379Y;H380N;T383R;D407A;E408N;R409L;K410V)); conditions: tags: estrogen receptor LBD - VP16 fusion (left out); vector residues GT and GS kept at the ends; dsDNA, one strand shown
[9] = biological target: RA three-finger array, finger 2 RADNLTE (synthetic construct (mouse Zif268 …, UniProt P08046 333-418, E352N;T354R;R355A;S378A;H380N;T383E;D407A;E408N;R409L;K410V)); conditions: tags: estrogen receptor LBD - VP16 fusion (left out); vector residues GT and GS kept at the ends; dsDNA, one strand shown
[10] = biological target: RA three-finger array, finger 2 TSWNLRS (synthetic construct (mouse Zif268 …, UniProt P08046 333-418, E352N;T354R;R355A;R377T;D379W;H380N;T382R;T383S;D407A;E408N;R409L;K410V)); conditions: tags: estrogen receptor LBD - VP16 fusion (left out); vector residues GT and GS kept at the ends; dsDNA, one strand shown
[11] = biological target: RA three-finger array, finger 2 RSDNLTR (synthetic construct (mouse Zif268 …, UniProt P08046 333-418, E352N;T354R;R355A;H380N;T383R;D407A;E408N;R409L;K410V)); conditions: tags: estrogen receptor LBD - VP16 fusion (left out); vector residues GT and GS kept at the ends; dsDNA, one strand shown

With GAGCAAAAG the binding signal [1] was 0.251 ± 0.044 mean GFP / mean GFP of Zif268 on its consensus site, the binding signal [2] was 0.138 ± 0.011 mean GFP / mean GFP of Zif268 on its consensus site and the binding signal [3] was 0.463 ± 0.041 mean GFP / mean GFP of Zif268 on its consensus site.
GCGTGGGTG was tested, and the binding signal [4] was 0.878 mean GFP / mean GFP of Zif268 on its consensus site.
In the case of GAGCACAAG, the binding signal [5] is reported as 0.498 ± 0.055 mean GFP / mean GFP of Zif268 on its consensus site, the binding signal [6] is reported as 0.225 ± 0.031 mean GFP / mean GFP of Zif268 on its consensus site and the binding signal [7] is reported as 0.472 ± 0.086 mean GFP / mean GFP of Zif268 on its consensus site. For the same sequence, the binding signal [3] was 0.219 ± 0.008 mean GFP / mean GFP of Zif268 on its consensus site.
For GCGTGGGGG, the binding signal [4] was 0.059 mean GFP / mean GFP of Zif268 on its consensus site.
For GAGCAGAAG, the binding signal [8] was 0.098 mean GFP / mean GFP of Zif268 on its consensus site, the binding signal [9] was 0.267 ± 0.016 mean GFP / mean GFP of Zif268 on its consensus site and the binding signal [10] was 1.13 ± 0.189 mean GFP / mean GFP of Zif268 on its consensus site. The binding signal [6] was 0.103 ± 0.004 mean GFP / mean GFP of Zif268 on its consensus site, the binding signal [2] was 0.997 ± 0.075 mean GFP / mean GFP of Zif268 on its consensus site and the binding signal [3] was 0.174 ± 0.003 mean GFP / mean GFP of Zif268 on its consensus site.
GAGGAGAAG was tested, and the binding signal [8] was 0.873 ± 0.063 mean GFP / mean GFP of Zif268 on its consensus site, the binding signal [10] was 0.103 ± 0.007 mean GFP / mean GFP of Zif268 on its consensus site and the binding signal [11] was 0.986 ± 0.121 mean GFP / mean GFP of Zif268 on its consensus site. The binding signal [2] was 0.149 ± 0.009 mean GFP / mean GFP of Zif268 on its consensus site.
With GCGTGGGCC the binding signal [4] was 0.147 mean GFP / mean GFP of Zif268 on its consensus site.
In the case of GCGTGGGAG, the binding signal [4] is reported as 0.755 mean GFP / mean GFP of Zif268 on its consensus site.
GAGCATAAG was tested, and the binding signal [10] was 0.344 ± 0.012 mean GFP / mean GFP of Zif268 on its consensus site, the binding signal [6] was 0.875 ± 0.05 mean GFP / mean GFP of Zif268 on its consensus site and the binding signal [2] was 0.264 ± 0.005 mean GFP / mean GFP of Zif268 on its consensus site. The binding signal [3] was 0.226 ± 0.01 mean GFP / mean GFP of Zif268 on its consensus site.
In the case of GCGTGGGCG, the binding signal [4] is reported as 1 mean GFP / mean GFP of Zif268 on its consensus site.
GAGAAGAAG was tested, and the binding signal [10] was 0.437 ± 0.032 mean GFP / mean GFP of Zif268 on its consensus site and the binding signal [2] was 0.587 ± 0.052 mean GFP / mean GFP of Zif268 on its consensus site.
